Consider 26 compounds from PubChem BioAssay (Tox21).

Structures are written as SMILES. Several values for one entry are separate records, joined by “and”; a condition that tells them apart may be missing. Equal values may be shown once. Results filed as inconclusive are left out. The source holds several records for some structures; these can differ, active in one and inactive in another. Activity calls are given as the source filed them. Unless noted, calls follow the shape of the dose curve; as a rule, active = well fitted curve in the direction sought with a large enough effect in the repeat runs; inconclusive = weak or mixed curves; inactive = no such curve, though single readings can be large; an effect the other way counts as inactive or inconclusive.

The target in test [1] is Progesterone receptor (Homo sapiens) (UniProt P06401). Put plainly: qHTS assay to identify small molecule antagonists of the progesterone receptor (PR) signaling pathway (AID 1346795; active = well fitted inhibition curve with a large enough effect in the signal ratio in the repeat runs, not every such curve was filed as active; the % refers to the signal ratio; also: potency is read from the fitted curve at half-maximal effect). The gist of the method: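 Screening used a GripTite HEK293T line with PR-responsive UAS-beta-lactamase. Cells were challenged with compound in the presence of 1 nM R5020 final for 16 hr at 37C; B/G FRET substrate, 2 hr room temperature, fluorescence.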
(In general: In qHTS, concentration-response curves come from the screen itself.)

The nature of test [2]: qHTS assay to identify small molecule antagonists of the progesterone receptor (PR) signaling pathway - cell viability counter screen (AID 1346798). Also: nearly all actives have a fitted effect of over 50% in size. Also: potency is read from the fitted curve at half-maximal effect. As to activity change, negative = cytotoxicity: series mostly up to about 92 µM. A digest of the protocol: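 Measures cytotoxicity in parallel with the PR antagonist reporter read: HEK293T PR-UAS-bla cells get compound and R5020 for 16 hr, and remaining viable cells are quantified by CellTiter-Glo luminescence.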

Test [3] can be described thus: qHTS assay to identify small molecule antagonists of the TGF-beta/Smad signaling pathway - cell viability counter screen (AID 1346824). Also: nearly all actives have a fitted effect of over 50% in size. Also: potency is read from the fitted curve at half-maximal effect. The gist of the method:
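SBE-bla HEK 293T cells, incubated overnight, then compound plus 0.25 ng/mL TGF-beta1 (stock added) for 5 hr at 37 C. Viability was read in the same wells by CellTiter-Glo luminescence after 30 min at room temperature.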

Test [4] is described as follows: qHTS assay to identify small molecule agonists of the TGF-beta/Smad signaling pathway (AID 1346859; active = well fitted activation curve with a large enough effect in the signal ratio in the repeat runs, not every such curve was filed as active; the % refers to the signal ratio; also: series mostly up to about 77 µM). The gist of the method: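 Beta-lactamase reporter activity downstream of Smad binding elements was measured in stably transfected HEK 293T cells; compounds were incubated for 5 hr, substrate for 2 hr at room temperature.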
Test [5] addresses Thyrotropin-releasing hormone receptor (Homo sapiens) (UniProt P34981). Put plainly: qHTS assay to identify small molecule antagonists of the thyrotropin-releasing hormone receptor (TRHR) signaling pathway (AID 1346877; active = well fitted inhibition curve with a large enough effect in the repeat runs, not every such curve was filed as active; also: potency is read from the fitted curve at half-maximal effect). A digest of the protocol:
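Kinetic fluorescence (3 min, 1 s resolution) following stimulation with TRH at 1 nM final; HEK293 cells bearing human TRHR; 5 min compound preincubation at RT; concentration-response over 15 points, triplicates.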

A short description of test [6]: Human pregnane X receptor (PXR) small molecule agonists, qHTS cell viability counter screen (AID 1346977). Also: nearly all actives have a fitted effect of over 50% in size. Also: potency is read from the fitted curve at half-maximal effect. The gist of the method: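 After a 5hr pre-incubation, PXR-Luc HepG2 cells received compounds plus positive control in DMSO and were kept 24hr at 37C. Cell viability was quantified by fluorescence from CellTiter-Fluor added for the final hour.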
Test [7] can be described thus: Caspase-3/7 induction in HepG2 cells by small molecules, qHTS assay (AID 1346978). Also: nearly all actives have a fitted effect of over 15% in size. Also: potency is read from the fitted curve at half-maximal effect. The gist of the method:
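Wild-type HepG2 cells, 2,000/well, settled 5 hr at 37 C and 5% CO2, then compound-treated for 17 hr; caspase-3/7 activity read by luminescent Caspase-Glo 3/7 after 30 min at room temperature.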

The nature of test [8]: qHTS assay to identify small molecule agonists of the progesterone receptor (PR) signaling pathway - cell viability counter screen (AID 1346799; calls by dose curve; also: nearly all actives have a fitted effect of over 45% in size; also: potency is read from the fitted curve at half-maximal effect). A digest of the protocol:
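Using the same plates as the PR reporter screen, HEK293T PR-UAS-bla cells received compounds for 16 hr at 37C and were then lysed with CellTiter-Glo; luminescence was read 30 min later at room temperature.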

Test [9] is described as follows: qHTS assay to identify small molecule agonists of the TGF-beta/Smad signaling pathway - cell viability counter screen (AID 1346829). Also: nearly all actives have a fitted effect of over 45% in size. Also: potency is read from the fitted curve at half-maximal effect. As to activity change, negative = cytotoxicity: top concentration of the series differs between compounds. A digest of the protocol:
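Cytotoxicity counter screen: CellTiter-Glo luminescence (30 min, room temperature) measured in the SBE-bla HEK 293T reporter wells after 5 hr compound treatment at 37 C and the 2 hr substrate step.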

In test [10] the target is Thyrotropin-releasing hormone receptor (Homo sapiens) (UniProt P34981). Put plainly: qHTS assay to identify small molecule agonists of the thyrotropin-releasing hormone receptor (TRHR) signaling pathway (AID 1346891; calls by dose curve; also: potency is read from the fitted curve at half-maximal effect;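 as to activation: HEK293 cells expressing TRHR with calcium dye readout; series mostly up to about 58 µM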). A digest of the protocol: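 Overnight-plated (18 h, 37 °C, 5% CO2) TRHR-Hek293 cells; 2 h calcium dye at 37 °C; compound in DMSO; 3-min kinetic fluorescence read.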
% is scaled to controls: 0 for no effect and ±100 for the full control effect.

Progesterone receptor (Homo sapiens), sequence (P06401 whole entry, looked up): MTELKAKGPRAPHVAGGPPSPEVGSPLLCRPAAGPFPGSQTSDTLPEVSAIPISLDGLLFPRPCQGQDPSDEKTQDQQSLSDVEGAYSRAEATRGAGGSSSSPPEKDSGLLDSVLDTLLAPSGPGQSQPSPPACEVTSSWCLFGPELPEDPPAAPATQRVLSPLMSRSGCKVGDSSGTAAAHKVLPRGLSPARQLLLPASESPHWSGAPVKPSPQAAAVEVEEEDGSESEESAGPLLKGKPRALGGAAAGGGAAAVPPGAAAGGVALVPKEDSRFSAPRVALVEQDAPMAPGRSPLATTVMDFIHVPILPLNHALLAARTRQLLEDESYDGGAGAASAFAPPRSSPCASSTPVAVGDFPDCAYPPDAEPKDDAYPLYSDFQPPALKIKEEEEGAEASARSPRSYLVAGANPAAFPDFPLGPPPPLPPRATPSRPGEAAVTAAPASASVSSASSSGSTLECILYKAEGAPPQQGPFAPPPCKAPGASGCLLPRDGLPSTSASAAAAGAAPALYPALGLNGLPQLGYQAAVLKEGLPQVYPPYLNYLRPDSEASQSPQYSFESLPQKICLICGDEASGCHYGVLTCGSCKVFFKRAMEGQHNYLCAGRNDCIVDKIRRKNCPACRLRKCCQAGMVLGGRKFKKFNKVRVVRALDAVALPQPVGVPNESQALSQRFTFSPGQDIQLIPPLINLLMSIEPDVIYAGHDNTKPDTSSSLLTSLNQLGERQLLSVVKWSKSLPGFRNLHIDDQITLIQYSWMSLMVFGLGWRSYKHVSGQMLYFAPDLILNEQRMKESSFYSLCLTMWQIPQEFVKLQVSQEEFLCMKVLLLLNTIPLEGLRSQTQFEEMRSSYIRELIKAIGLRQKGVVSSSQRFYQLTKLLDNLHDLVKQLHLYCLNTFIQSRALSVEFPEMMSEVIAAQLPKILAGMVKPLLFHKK
Thyrotropin-releasing hormone receptor (Homo sapiens), sequence (P34981 whole entry, looked up): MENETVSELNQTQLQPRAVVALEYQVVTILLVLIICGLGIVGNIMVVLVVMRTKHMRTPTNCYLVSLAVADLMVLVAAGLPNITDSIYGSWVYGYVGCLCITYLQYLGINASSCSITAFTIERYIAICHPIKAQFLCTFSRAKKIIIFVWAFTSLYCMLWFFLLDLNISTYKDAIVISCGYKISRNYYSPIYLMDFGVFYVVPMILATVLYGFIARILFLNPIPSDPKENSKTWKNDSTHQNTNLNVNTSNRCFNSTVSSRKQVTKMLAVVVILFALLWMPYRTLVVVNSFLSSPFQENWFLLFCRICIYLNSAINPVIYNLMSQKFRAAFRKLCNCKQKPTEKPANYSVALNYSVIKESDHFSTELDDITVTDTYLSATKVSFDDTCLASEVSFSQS

As to `Oc1c(Cl)cc(Cl)c(Cl)c1Cc1c(O)c(Cl)cc(Cl)c1Cl`, the Potency in test [1] was 48.6 µM (active); in [2] it was 43.1 µM (active); in test [5] it was 12 µM (active) and 26.9 µM (active); in test [6] it was 2.72 µM (active) and 1.72 µM (active) and 6.68 µM (active). For the same compound, the Potency result in test [3] and in test [7] was “inactive” each time. In test [4], the call was inactive.
Consider `Cc1c(O)cccc1C(=O)N[C@@H](CSc1ccccc1)[C@H](O)CN1C[C@H]2CCCC[C@H]2C[C@H]1C(=O)NC(C)(C)C`, for which the Potency in test [1] is 13.3 µM (active) and 21.1 µM (active); in test [2] it was 29.8 µM (active); in test [8], 26.6 µM (active); in [6], 16.8 µM (active) and 13.3 µM (active); in test [7], 66.8 µM (active).
For `COC(=O)[C@H]1[C@H]2C[C@@H]3c4[nH]c5cc(OC)ccc5c4CCN3C[C@H]2C[C@@H](OC(=O)c2cc(OC)c(OC)c(OC)c2)[C@@H]1OC`, the Potency entry in [1], in test [2], in test [8], in [3], in test [9] and in test [7] was “inactive” in each case. In addition, in [6], the Potency was 39.7 µM (active) and inactive.
On to `O=S(=O)(O)c1ccc2nc(-c3ccccc3)[nH]c2c1`, for which the Potency result in test [1], in test [5], in [6] and in [7] was “inactive” each time. Besides, in test [8], the Potency is 32.7 µM (active) and 8.41 µM (active). For the same compound, in test [4], the compound was classed as inactive.
Turning to `O=C(O)c1cn(-c2ccc(F)cc2)c2cc(N3CCNCC3)c(F)cc2c1=O`, the activity change, negative = inhibition in test [1] is 13.8% [at 18.9 µM] (inactive). Moreover, the Potency entry in test [2], in [3], in [9], in test [6] and in test [7] was “inactive” each time. In addition, the activity change, negative = cytotoxicity in test [8] is 10.6% [at 19 µM] (inactive). Moreover, the compound was classed as inactive in [4].
Regarding `Oc1c(Cl)cc(Cl)cc1Sc1cc(Cl)cc(Cl)c1O`, in [1], the Potency was 21.7 µM (active) and 49.3 µM (active). In addition, the Potency entry in test [3], in [9] and in [7] was “inactive” throughout. The compound was called inactive in test [4].
As for `Nc1nc(=S)c2[nH]cnc2[nH]1`, the Potency result in [1], in test [2], in [3], in test [5], in test [10] and in [6] was “inactive” throughout. Moreover, the Potency result in test [7] is “inactive”. Moreover, the Potency in test [8] was 4.73 µM (active). Moreover, the compound was called inactive in test [4].
Consider `CCCCCC(=O)O[C@]1(C(C)=O)CC[C@H]2[C@@H]3CCC4=CC(=O)CC[C@]4(C)[C@H]3CC[C@@]21C`, for which the Potency is 21.1 µM (active) in [1]; 43 µM (active) and 33.5 µM (active) in [2]; 43 µM (active) in test [6]. Besides, the Potency result in [3], in [5], in test [10] and in test [7] was “inactive” each time.
On to `CC(C)CCOCc1ccccc1`, for which the Potency result in test [1], in test [8], in test [3], in test [9], in [5] and in [10] was “inactive” in each case. Besides, the Potency result in [6] and in test [7] was “inactive” throughout. Further, the result in test [4] was inactive.
In the case of `CCC(C)(Oc1ccc(C2(c3ccc(OC(C)(CC)C(=O)O)cc3)CCCCC2)cc1)C(=O)O` (stereo not given), the Potency entry in test [1], in test [2], in test [8], in [3], in [9] and in [6] was “inactive” throughout. The Potency entry in test [7] was “inactive”. The compound was classed as inactive in test [4].
Take `CC1=CC(=O)c2ccccc2C1=O`: the Potency entry in test [2], in test [8], in test [5] and in test [7] was “inactive” each time. The values for the Potency in test [3], in test [9] and in [6] were 49 µM (active), 54.9 µM (active) and 43.3 µM (active), respectively. Further, in test [4], the compound was classed as inactive.
`Cc1cc(Cc2cc(C)cc(C(C)(C)C)c2O)c(O)c(C(C)(C)C)c1`: the Potency was 43.5 µM (active) and 48.6 µM (active) in [2]; 27.4 µM (active) in test [8]; 49.2 µM (active) and 54.9 µM (active) in test [3]; 43.9 µM (active) and 54.9 µM (active) in test [9]; 39.8 µM (active) and 61.1 µM (active) in [6]; 61.4 µM (active) in [7]. Also, the result in test [4] was inactive. Besides, the Potency result in [5] is “inactive”.
`C=C(C)C(=O)O`: the Potency result in test [2], in test [8], in test [3], in test [9], in test [5] and in test [6] was “inactive” in each case. For the same compound, the Potency entry in test [7] was “inactive”. Besides, the compound was classed as inactive in test [4].
As for `O=C1OC2(c3ccc(O)cc3Oc3cc(O)ccc32)c2ccccc21`, the Potency result in test [2], in test [8], in test [3], in test [9] and in test [7] was “inactive” in each case. In addition, the Potency was 536 nM (active) and 3.7 µM (active) in test [5]; 155 nM (active) and 1.69 µM (active) in test [10].
Consider `Cc1cc(OCCOCC[N+](C)(C)Cc2ccccc2)ccc1C(C)(C)CC(C)(C)C`, for which the Potency in [2] was 54.2 µM (active) and 26.6 µM (active); in test [8], 27.1 µM (active) and 13.3 µM (active); in test [3], 43.4 µM (active) and 23.9 µM (active); in test [9], 43.4 µM (active) and 23.9 µM (active); in test [6], 54.2 µM (active). Further, in test [4], the compound was called inactive. For the same compound, the Potency entry in [5] and in test [10] was “inactive” in each case.
On to `COc1ccc(CCN(C)CCCC(C#N)(c2ccc(OC)c(OC)c2)C(C)C)cc1OC` (stereo not given), for which the Potency entry in test [2], in test [8], in [9], in test [5] and in test [10] was “inactive” in each case.
Consider `Nc1ccc2cc3ccccc3cc2c1`, for which the Potency result in [2], in test [8], in test [3], in [9] and in test [7] was “inactive” throughout.
As to `O=C(O)c1cccc(C(=O)O)c1`, the Potency result in test [2], in test [8], in test [3], in test [9], in test [5] and in [6] was “inactive” throughout. In test [7], the Potency result is “inactive”. In test [4], the outcome was inactive.
For `Cc1ccc(S(=O)(=O)Oc2ccc(N=Nc3ccc(-c4ccc(N=Nc5c(O)ccc6cc(S(=O)(=O)O)cc(S(=O)(=O)O)c56)c(C)c4)cc3C)cc2)cc1`, the Potency entry in test [2], in test [8], in test [3], in test [9] and in test [7] was “inactive” in each case. Also, the outcome in test [4] was inactive. In addition, the Potency in [6] is 11.2 µM (active) and 8.92 µM (active).
For the compound `CCOc1ccc2c(c1)C(C)=CC(C)(C)N2`, the Potency entry in [2], in test [8], in [3], in [9], in [5] and in test [6] was “inactive” in each case. Besides, in test [7], the Potency entry was “inactive”.
For the compound `NC(N)=Nc1nc(CSCC/C(N)=N/S(N)(=O)=O)cs1`, the Potency result in [2], in [8], in [3], in test [9], in [6] and in [7] was “inactive” each time. Also, the call in test [4] was inactive.
As for `CCN(CC)c1ccc2c(C)cc(=O)oc2c1`, the Potency entry in [2], in test [8], in test [3], in test [9], in [5] and in [10] was “inactive” in each case. For the same compound, the Potency entry in test [6] and in test [7] was “inactive” each time.
Regarding `CC(C)(c1ccccc1)c1ccc(Nc2ccc(C(C)(C)c3ccccc3)cc2)cc1`, the Potency result in test [3], in [9], in test [5], in [10], in test [6] and in test [7] was “inactive” throughout. Moreover, the compound was called inactive in [4].
Turning to `CCC(C)(C)C(=O)O[C@H]1C[C@@H](C)C=C2C=C[C@H](C)[C@H](CC[C@@H]3C[C@@H](O)CC(=O)O3)[C@H]21`, the Potency entry in test [2], in [3], in [9], in [5] and in [7] was “inactive” in each case. Moreover, the compound was classed as inactive in [4].
Consider `O=C(Nc1ccccc1SSc1ccccc1NC(=O)c1ccccc1)c1ccccc1`, for which the Potency entry in [2], in test [3], in test [9], in [5], in test [6] and in test [7] was “inactive” each time. The call in test [4] was inactive.
For `CN1C(=O)c2ccc([N+](=O)[O-])cc2C1=O`, the Potency result in test [2], in test [8], in [3], in test [9], in test [5] and in test [6] was “inactive” each time. Also, the Potency result in test [7] was “inactive”. Moreover, the compound was classed as inactive in test [4].
